# High-throughput results as filed in PubChem BioAssay.
# BAZ2B block = inhibitors of human BAZ2B bromodomain; Q9UIF8; AlphaScreen BAZ2B-H3K14Ac peptide displacement; Potency, µM (titrated, usually from 114 µM), for the others: at the highest dose activity change, negative = inhibition, usual class: inhibitors; 4.4% of 360,000 active; AID 504333; further: potency means the concentration at half of the fitted maximal effect; on the % scale 0 is the no-effect control and ±100 the full control effect; nearly all actives have a fitted effect of over 60% in size
#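 Multi-concentration screen (max 110 uM) measuring displacement of acetylated histone H3 peptide from BAZ2B by AlphaScreen, using 50 nM protein, 50 nM peptide and 10 ug/mL streptavidin donor plus Ni-chelate acceptor beads.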
# HP1b binding inh = blocks HP1-beta chromodomain binding to methylated histone tails; P83916; AlphaScreen HP1-beta / biotin-H3K9me3 peptide binding; Potency, µM (top dose mostly 114 µM), inactives show at the highest dose activity change, negative = inhibition, hits mostly inhibitors; 0.56% of 390,000 active; further: potency means the concentration at half of the fitted maximal effect; nearly all actives have a fitted effect of over 70% in size
#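 Compound inhibition of the preformed complex between 50 nM HP1-beta and 50 nM biotinylated H3K9me3 peptide was read by AlphaScreen. Buffer was PBS pH 7.4 with 0.01% Tween-20. Incubations ran 30 min at room temperature, with 10 ug/mL donor/acceptor beads.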
# PI5P4K alpha inh = PI5P4K alpha (human) kinase inhibition; PI5P4Kalpha enzyme, ADP-Glo luminescence, 60 min; stronger effect = lower value; 1.2% of 330,000 active; max response, %; AID 652105; P48426; active means max response of -50% or lower; inconclusive means between -30% and -50%; inactive means -30% or higher; further: value at the top dose of about 77 µM; on the % scale 0 is the no-effect control and ±100 the full control effect
# Target sequence (P48426 whole entry, looked up): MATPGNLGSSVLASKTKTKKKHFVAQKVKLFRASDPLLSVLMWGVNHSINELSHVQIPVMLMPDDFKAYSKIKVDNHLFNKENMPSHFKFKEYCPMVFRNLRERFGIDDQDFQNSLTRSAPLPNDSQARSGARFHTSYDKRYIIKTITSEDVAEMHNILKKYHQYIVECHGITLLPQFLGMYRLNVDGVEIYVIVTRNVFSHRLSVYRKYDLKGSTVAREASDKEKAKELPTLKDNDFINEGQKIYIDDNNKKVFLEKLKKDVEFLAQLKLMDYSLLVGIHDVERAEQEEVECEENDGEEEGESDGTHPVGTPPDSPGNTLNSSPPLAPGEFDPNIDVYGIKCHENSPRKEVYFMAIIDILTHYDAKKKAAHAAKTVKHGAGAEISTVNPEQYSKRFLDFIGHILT
#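 qHTS, 1536-well: enzyme/substrate mix, compound by pin tool, 5 microM ATP final; RT 60 min; ADP-Glo reagents 1 (45 min) then 2 (30 min); luminescence.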
# G9a block = inhibitors of human histone lysine methyltransferase G9a; G9a H3K9 monomethylation, AlphaScreen, 2 h; 8.8% of 350,000 active; Potency, µM (highest dose often 102 µM), inactives show at the top dose activity, negative = inhibition, usual class: inhibitors; Q96KQ7; AID 504332; further: potency means the concentration at half of the fitted maximal effect; on the % scale 0 is the no-effect control and ±100 the full control effect; nearly all actives have a fitted effect of over 75% in size
# Target sequence (Q96KQ7 913-1193 limits assumed): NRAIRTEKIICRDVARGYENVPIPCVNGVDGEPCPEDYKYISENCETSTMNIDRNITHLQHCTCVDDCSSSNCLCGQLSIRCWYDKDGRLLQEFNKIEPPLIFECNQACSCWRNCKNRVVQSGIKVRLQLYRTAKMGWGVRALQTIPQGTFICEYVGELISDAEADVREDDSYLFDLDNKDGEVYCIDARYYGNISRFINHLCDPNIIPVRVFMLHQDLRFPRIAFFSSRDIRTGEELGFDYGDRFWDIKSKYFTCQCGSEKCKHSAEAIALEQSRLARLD
#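 AlphaScreen detection with an anti-monomethyl H3K9 antibody quantified product after a 2 h room-temperature reaction containing 500 nM biotinylated H3K9 peptide, 20 µM SAM and 20 nM enzyme, which had been preincubated 15 min with compound.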
# L3MBTL1 inh = blocks human L3MBTL1; Q9Y468; AlphaScreen L3MBTL1–H3K9me1 peptide binding; Potency, µM (highest dose often 57.1 µM), for inactives: top-dose activity, negative = inhibition, hits mostly inhibitors; 0.66% of 230,000 active; AID 485360; further: potency means the concentration at half of the fitted maximal effect; on the % scale 0 is the no-effect control and ±100 the full control effect; nearly all actives have a fitted effect of over 60% in size
#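 L3MBTL1 50 nM + b-AHA-H3(1-15)K9me1 75 nM, 30 min RT; compound added, 30 min RT; streptavidin donor/Ni-chelate acceptor beads 10 ug/mL each final, 30 min RT dark; AlphaScreen read.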
# JMJD2A Tudor inh = inhibitors of human JMJD2A Tudor domain. O75164. AlphaScreen JMJD2A-Tudor / H3K4me3 peptide binding. Potency, µM (titrated, usually from 114 µM), for the others: top-dose activity change, negative = inhibition, usual class: inhibitors. 4.4% of 390,000 active; further: potency means the concentration at half of the fitted maximal effect; on the % scale 0 is the no-effect control and ±100 the full control effect; nearly all actives have a fitted effect of over 50% in size
# Numbers without * were called inactive; u = inconclusive; x = no result given; ! = not active in a repeat; [ ] = dose if it differs, or a comment. The list is not random: actives were taken first. Their share in the collection is about 11%. Unless noted, the call rests on the fitted dose curve; in most records, active means well fitted inhibition curve with a large enough effect; inconclusive means small, poorly fitted or top-dose-only effect; inactive means no such curve, though single readings can be large or run the other way.
SMILES,BAZ2B block,HP1b binding inh,PI5P4K alpha inh,G9a block,L3MBTL1 inh,JMJD2A Tudor inh
CCc1ccc(N(CC)C(=O)Cn2nc(Cc3cccnc3)c3ccccc3c2=O)cc1,-21%,22%,x,1%[59 µM],x,-30%
CCCN1CCN(CCNC(=O)Nc2ccc(OC)c(OC)c2)CC1,-30%,3%,x,-6%[59 µM],x,-13%
O=C(O)c1ccc(Sc2ccccn2)c([N+](=O)[O-])c1,u,33%,0,u,-9%,-18%
Cc1ccc(S(=O)(=O)N2CCN(Cc3cc(C(C)(C)C)ccc3O)CC2)cc1,-25%,24%,-2,-4%,-8%,u
O=c1c2ccccc2n(Cc2cccc(F)c2)c(=O)n1Cc1ccccc1Cl,13%,40%,x,14%[59 µM],x,4%
CCOc1ccccc1NC(=O)Nc1nnc(N(C)Cc2ccccc2)s1,-16%,5%,x,u,x,-30%
CN1CCN(C(=O)CCN2C(=O)/C(=C/c3ccc(F)cc3)SC2=S)CC1,u,-7%,2,71µM*,x,-27%
CN(C)Cc1cc(CN(C)C)c(O)c(CCc2ccccc2)n1,-28%,43%,-2,50µM*,x,-20%[57.1 µM]
CC1CCc2c(sc3nnn(CCCCOc4ccc(Cl)cc4)c(=O)c23)C1 (centres undefined),-24%,74%,x,13µM*,x,u
COc1ccc(S(=O)(=O)NCC(c2ccco2)N2CCN(c3ccccc3)CC2)cc1OC (centres undefined),u,-6%,x,-8%[59 µM],x,u
CN(C)c1nc(NCc2ccccc2)nc(N/N=C/c2ccc3c(c2)OCO3)n1,u,3%,-1,50µM*,-3%,-34%
Cn1c(-c2ccccc2Br)n[nH]c1=S,x,-16%,-9,x,x,4.5µM*
O=[N+]([O-])C(=C1SCCS1)C(=C(Cl)Cl)N1CCCCC1,7.9µM*,25µM*,12,6.3µM*,x,35µM*
O=C(O)c1ccc(/C=N/NC(=O)c2cc3c(ccc4ccccc43)o2)cc1,71µM*,31%,-19,u,x,u
C=CCN=c1scc(C)n1/N=C/c1ccc(O)c(O)c1,40µM*,-15%,-3,u,-12%,u
COC(=O)c1ccc(CSc2nc3ccccc3c(=O)n2CC(C)C)o1,1%,75%,2,47%,1%,22%
CCOc1ccc(S(=O)(=O)N2CCN(Cc3ccccc3)CC2)cc1,14%,33%,14,x,43%,2%
COc1ccc(C2C3=C(Nc4ncnn42)c2ccccc2CC3)cc1OC (centres undefined),-8%,x,x,u,4%,x
O=C1c2ccccc2C(=O)N1C1CCCCC1,-6%,83%,-2,8%,7%,-1%
Cc1cc(C)c2cc3c(N)c(C(=O)N4CCOCC4)sc3nc2c1,-16%,23%,3,8.9µM*,-1%,-14%[57.1 µM]
O=C(COc1cccc(Oc2ccccc2)c1)Nc1ncccn1,7%,36%,1,u,1%,-18%
CCCC(=O)Nc1sc(C(=O)OC)c(C)c1C(N)=O,-4%,-22%,x,11µM*,-2%,-7%
COc1cc(Nc2nc3c(S(=O)(=O)c4ccccc4)nnn3c3ccc(Cl)cc23)cc(OC)c1,-3%,26%,x,-10%[59 µM],x,-7%
CCc1ccccc1OCCCN1CCCC1,u,-15%,7,50µM*,u,-89%
CCOC(=O)c1c(C)[nH]c(C)c1C(=O)COC(=O)c1ccc(OC)cc1,u,-3%,9,40µM*,u,-18%[57.1 µM]
SMILES,BAZ2B block,HP1b binding inh,PI5P4K alpha inh,G9a block,L3MBTL1 inh,JMJD2A Tudor inh
COc1ccc(OC)c(NC(=O)CSC2=Nc3ccccc3C3=NC(CCC(=O)NCc4ccco4)C(=O)N23)c1 (centres undefined),-23%,18%,x,8%[59 µM],x,-18%
COc1ccccc1NC(=O)c1ccc(-n2ccnc2)c([N+](=O)[O-])c1,2%,26%,3,-1%[2.33 µM],x,-17%
COc1ccc(C2NN=C(c3ccc(C)cc3)S2)cc1 (centres undefined),11%,18%,1,32µM*,x,-12%
Cc1ccc2c(N)c(C(=O)N(c3ccccc3)c3ccccc3)sc2n1,-13%,35%,x,14µM*,-6%,-5%
Cc1nc(-c2ccc(S(=O)(=O)NCc3ccc(N(C)C)cc3)cc2)co1,40µM*,-8%[57 µM],x,u,x,50µM*
O=C(CN1CCN(c2ccc(O)cc2)CC1)NCC(=O)Nc1ccc(F)c(F)c1F,-2%,u,-14,u,-5%,45µM*
COc1cc(/C=N/NC(=O)C(Cc2c[nH]c3ccccc23)NC(=O)OCc2ccccc2)cc([N+](=O)[O-])c1O (centres undefined),45µM*,u,-79*,8.9µM*,-19%,40µM*
Nc1n[nH]c(N)c1N=Nc1ccc2c(c1)OCO2,40µM*,-5%,-16,9%[59 µM],u,u
Cc1ccc(S(=O)(=O)CCC(=O)Nc2nnc(-c3cccs3)o2)cc1,u,36%,-8,-29%,0%,11µM*
COc1ccccc1CNC(=O)C1CCCN(S(=O)(=O)c2ccc3c(c2)oc(=O)n3C)C1 (centres undefined),-3%,48%,x,6%[59 µM],x,u
Cc1nc2scc(C)n2c(=O)c1S(=O)(=O)Nc1cccc(C(F)(F)F)c1,u,48%,x,-9%[59 µM],x,-10%
COc1ccc([S+](=O)([O-])N2CCN([S+](=O)([O-])c3ccc4c(c3)OCCO4)CC2)c(OC)c1,x,x,x,x,x,-25%
C=CCn1c(O)c(C2=c3ccccc3=NC2=O)s/c1=N/c1nccs1,-33%,-1%,-15,u,x,-24%
C=CCSc1n[nH]c2nc3c(c(=O)n12)C1(CCCC1)Cc1ccccc1-3,12%,39%,-6,50µM*,0%,-10%
Cc1nc2ncccn2c1-c1csc(NCc2ccco2)n1,u,5%,6,u,-18%,-6%[57.1 µM]
COc1ccc(N2CCN(C(=O)c3ccc(NC(=O)c4nsc5ccccc45)cc3)CC2)cc1,u,-13%[57 µM],x,10µM*,x,u
Cc1cccc(NC(=S)NC2CCCCC2)n1,-27%,19%,-9,0.89µM*,-16%,-13%
CC(C)(C)NC(=O)[C@H]1CN(Cc2cccnc2)CCN1C[C@@H](O)C[C@@H](Cc1ccccc1)C(=O)N[C@H]1c2ccccc2C[C@H]1O,x,x,x,7%[59 µM],x,x
CCOC(=O)c1c(NC(=O)c2cc(-c3ccc(OC)c(OC)c3)on2)sc(C)c1C,4%,22%,x,-33%[59 µM],x,-2%
